Assay outcomes (PubChem)
An excerpt weighted towards active compounds, which were near 5.4% of everything screened.
Vaccinia mCherry – vaccinia inhibition (mCherry reporter); Potency, µM (series often up to 36.5 µM), without a hit: at the top dose activity change, negative = inhibition, hits mostly inhibitors; Vaccinia virus mCherry reporter infection, fluorescence; actives 0.63% (n = 310,000); AID 720579; calls by dose curve; tested in A549 cells; note: nearly all actives have a fitted effect of over 35% in size
Marburg entry inh – inhibitors of Marburg virus binding or cell entry; Marburg virus pseudotyped entry inhibition, cell reporter; AID 540276; Potency, µM (doses to about 37.8 µM), without a hit: at the highest dose activity change, negative = inhibition, most hits filed as inhibitors; actives 1.8% (n = 300,000); calls by dose curve; tested in HEK293 cells
FMDV antiviral – antivirals against foot and mouth disease virus | FMDV antiviral cell-based qHTS | Potency, µM (doses to about 57.9 µM), for inactives: at the top dose activity change, negative = inhibition, actives largely listed as inhibitors | actives 1.2% (n = 410,000) | AID 1159524; calls by dose curve; tested in HEK293T cells; note: read-out not given here; nearly all actives have a fitted effect of over 45% in size
Vaccinia Venus – inhibitors of vaccinia virus (Venus reporter). actives 0.46% (n = 330,000). Vaccinia virus Venus reporter expression, fluorescence. AID 720580. Potency, µM (top dose mostly 36.5 µM), for inactives: at the highest dose activity change, negative = inhibition, usual class: inhibitors; calls by dose curve; tested in A549 cells; note: nearly all actives have a fitted effect of over 30% in size
Lassa entry inh – Lassa virus entry inhibition. Lassa virus pseudotype entry inhibition, cell reporter. Potency, µM (highest dose often 37.9 µM), for the others: top-dose activity change, negative = inhibition, usual class: inhibitors. actives 1.2% (n = 300,000). AID 540256; calls by dose curve; tested in HEK293 cells; note: nearly all actives have a fitted effect of over 50% in size
Sm TGR block – S. mansoni TGR enzyme inhibition; Q962Y6; purified TGR, DTNB reduction, TNB absorbance 405 nm; Potency, µM (doses to about 114 µM), for inactives: top-dose activity change, negative = inhibition, usual class: inhibitors; actives 3% (n = 360,000); active = well fitted inhibition curve with a large enough effect; inconclusive = small, poorly fitted or top-dose-only effect; inactive = no such curve, though single readings can be large or run the other way; note: nearly all actives have a fitted effect of over 60% in size
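First, TGR (20 nM dispensed) and NADPH were mixed with compound. Second, a 15 min room-temperature incubation followed. Third, further NADPH and then DTNB were added to start the reaction. Finally, TNB absorbance was monitored kinetically.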
The depositor's hits bear a star; i = inactive; ? = inconclusive; . = no result given; ! = a repeat was not active; [ ] = another dose, or the depositor's remark. % is set by controls: 0 for no effect and ±100 for the full control effect; potency is the fitted concentration of half-maximal effect.

SMILES | Vaccinia mCherry | Marburg entry inh | FMDV antiviral | Vaccinia Venus | Lassa entry inh | Sm TGR block
CCCSc1nc(O)c(C2OC(=O)c3c2ccc(OC)c3OC)c(=O)n1-c1ccccc1 (stereo unspecified) | . | 7% | -17% | -6% | -7% | 11µM*
CCOC(=O)c1c(C)oc2c1c(CN1CCN(C(=O)OCC)CC1)c(O)c1ccccc12 | -17% | -1% | -22% | -17% | 16% | 0.56µM*
Cc1cc(C2=NNC(=NC3CC3)SC2)c(C)n1-c1ccccc1 | -5% | . | 0.1µM* | -19% | . | -2%
Nc1cc(Cl)c2nonc2c1[N+](=O)[O-] | 10µM* | ? | 8.9µM* | 10µM* | ? | 1.4µM*
O=C1C2C(c3ccccc3)C=CC(c3ccccc3)C2C(=O)N1CCCO (stereo unspecified) | . | 1% | 32µM* | ? | 1% | -12%
COc1cccc(C#Cc2c(CO)[nH]c3ccccc23)c1 | -19% | . | 0% | -16% | . | 32µM*
COC(=O)c1c(NC(=O)C2CCCCC2)sc2c1CCN(C(C)C)C2 | -24% | . | ? | -19% | . | -19%
Cc1cnc(NC(=O)CCNC(=O)c2ccccc2Cl)s1 | -3% | ? | 6% | -4% | 9% | 8%
Cc1cc(/C=C(\C#N)c2nc3ccccc3[nH]2)c(C)n1C | -21% | ? | 2% | -27% | 10µM* | -3%
Cc1ccc(/C(O)=C2/C(=O)C(=O)N(CCN3CCOCC3)C2c2ccccn2)cc1 (stereo unspecified) | i | -1% | 6% | 2% | 0% | 25µM*
CNC(=O)c1c(NC(=O)C(C)C)sc2c1CCC2 | 16% | -6%[46.1 µM] | 1% | -5% | 2% | 45µM*
O=C(NCCc1nnc2n1CCN(Cc1ccc(F)cc1)CC2)c1ccco1 | -3% | . | -7% | -14% | . | .
Cc1ccc(S(=O)(=O)n2ccc3cccnc32)cc1 | . | 14% | -3% | . | 13% | -22%
N[C@H](C(=O)O)[C@H](OCc1ccccc1)C(=O)O | . | . | -13% | . | . | .
COc1cc(-c2cnc3c(NC=O)cc(-c4cccc(C(F)(F)F)c4)cn23)cc(OC)c1OC | ? | . | 20µM* | ? | . | .
CC1=CC(c2ccccc2)n2nc(NS(=O)(=O)c3ccc(C)cc3)nc2N1 (stereo unspecified) | -10% | 4% | -22% | 2% | -13% | 35µM*
COc1ccc2c3c(c(=O)oc2c1)[C@H]1O[C@](c2ccsc2)(Cc2ccccc21)O3 | . | -20%[14.2 µM] | . | . | . | .
CN(C)c1ccc(-c2nc3ccccc3c(=O)[nH]2)cc1 | . | . | -59% | . | . | 0%
COC(=O)c1cccc(Nc2c(-c3ccc(O)c(OC)c3)nc3nc[nH]n23)c1 | -10% | . | -18% | -9% | -27%[46.1 µM] | 40µM*
CCOc1ccc(-c2cc(OC(=O)c3ccc(F)cc3)c3c(C)oc(C)c3c(=O)c2)cc1 | 12% | -8%[46.1 µM] | -10% | 10% | ? | ?
Cc1c(C)n(Cc2ccc(F)cc2)c2ccc(C(=O)Nc3ccc(Cl)cc3)cc12 | -23% | . | 2% | -26% | -7%[46.1 µM] | 13%
Cc1ccc2nc(COc3ccccc3NC(=O)c3ccccc3F)cc(=O)n2c1 | -23% | . | ? | -19% | -4%[46.1 µM] | 10%
CCC(=O)NC(=S)Nc1cccc(NC(=O)c2ccco2)c1 | -2% | 3%[46.1 µM] | -10% | 6% | -20% | -27%
CCOC(=O)c1cc(-c2ccc(OC)cc2)n(CCC(=O)NC2CCC(C)CC2)c1C (stereo unspecified) | -2% | . | -2% | -3% | ? | 4%
CC(C)(C)c1ccc(C(=O)Nc2ccc(C=C(C#N)C#N)cc2)cc1 | -15% | -9% | -11% | -18% | ? | 3.2µM*
